Reference: PubChem BioAssay (Tox21)
“And” between values parts separate entries of the source, which are not always exact repeats. Identical values can stand only once. Inconclusive results are not listed. A call without a number means that no potency is given here. More than one record can exist for a structure, and the calls need not agree. The source made the active and inactive calls. Calls follow the shape of the dose curve; as a rule, active = well fitted inhibition curve with a large enough effect in the repeat runs; inconclusive = weak or mixed curves; inactive = no such curve, though single readings can be large or run the other way.

Test: qHTS assay to identify small molecule antagonists of the estrogen related receptor (ERR) signaling pathway from Tox21 library (AID 1224848); also: nearly all actives have a fitted effect of over 50% in size
Conditions: ERR reporter cell line, luciferase antagonist mode, 18 h; series mostly up to 92.4 µM
Excerpt: U.S. Tox21 Program National Center for Advancing Translational Sciences [NCATS] NIH Chemical Genomics Center [NCGC] U.S. Environmental Protection Agency [EPA] National Institutes of Environmental Health Sciences [NIEHS] National Toxicology Program [NTP] U.S. Food and Drug Administration [FDA] Tox21 Assay Overview: Estrogen related receptors (ERRs), the first orphan nuclear receptors discovered, play an important role in the control of cellular energy metabolism. ERRs are required for high-energy production in response to the environmental challenges. ERR-alpha was also identified as an adverse marker for breast cancer progression; ERR-alpha-positive tumors have a poor prognosis. To screen and to identify environmental compounds that perturb the ERR signaling pathways could provide valuable information for potential therapeutic or preventive measures in the treatment of metabolic disease. For identifying ERR antagonists, ERR cell line (provided by NTP) has been used to screen Tox21 10K library.
Tox21 Assay Protocol Summary: The ERR cells were dispensed at 2,000 cells/5 ul/well in 1536-well white plates using a Multidrop dispenser. After the assay plates were incubated at a 37 C/5% CO2 incubator for 6 hours, 23 nL of compounds dissolved in DMSO, positive and negative controls or DMSO only was transferred to the assay plate by a pin tool. The plates were incubated at 37 C for 18 hours. 4 ul/well of One-Glo reagent was added into the assay plates using a Flying Reagent Dispenser. After 30-minute incubation at room temperature, the luminescence intensity in the plates was measured using a ViewLux plate reader.
Potency is read from the fitted curve at half-maximal effect.

| Compound | Potency |
| --- | --- |
| COc1ccc(C(=O)c2ccccc2O)c(O)c1 | inactive |
| CCO[Si](CCCNC(N)=O)(OCC)OCC | inactive |
| CC(=O)Oc1c(C)c(C)c2c(c1C)CC[C@@](C)(CCC[C@H](C)CCC[C@H](C)CCCC(C)C)O2 | inactive |
| Cc1ccc([N+](=O)[O-])c(C)c1 | 12.2 µM (active) and inactive |
| CC(=O)[C@H]1CC[C@H]2[C@@H]3CC=C4C[C@@H](O)CC[C@]4(C)[C@H]3CC[C@]12C | inactive |
| O=C(O)c1ccc(O)cc1 | inactive |
| CC1(C)NC(=O)N(c2ccc([N+](=O)[O-])c(C(F)(F)F)c2)C1=O | 17.2 µM (active) and 11.9 µM (active) |
| COC(=O)C(C)Oc1ccc(Oc2ncc(C(F)(F)F)cc2Cl)cc1 (stereo not given) | 39.1 µM (active) |
| CN1CCOCC1 | inactive |
| CNC[C@H](O)c1ccc(O)c(O)c1 | inactive |
| IC(I)I | inactive |
| CCCCCC1C(=O)CCC1CC(=O)OC (stereo not given) | inactive |
| OCCNCCO | inactive |
| O=C(O)CCCCCCCCCCCC(=O)O | inactive |
| Nc1ccc(N)c(Cl)c1 | 68.5 µM (active) and 54.5 µM (active) |
| Nc1ccc(O)c(N)c1 | inactive |
| C=C1C[C@H]2[C@@H]3C=C(C)C4=CC(=O)CC[C@]4(C)[C@H]3CC[C@]2(C)[C@@]1(OC(C)=O)C(C)=O | 24.8 µM (active) and 21.1 µM (active) |
| COc1cc([C@H]2Oc3cc([C@H]4Oc5cc(O)cc(O)c5C(=O)[C@@H]4O)ccc3O[C@@H]2CO)ccc1O | inactive |
| ClC/C=C/CCl | inactive |
| Cc1ccc(S(=O)(=O)NCl)cc1 | inactive |

| Compound | Potency |
| --- | --- |
| C[C@]12CC[C@@H]3c4ccc(O)cc4CC[C@H]3[C@@H]1CC[C@H]2O | 15.6 µM (active) and 27.3 µM (active) |
| CCCCCC=O | inactive |
| NCCOCCO | inactive |
| O=C1CCc2ccccc2O1 | inactive |
| OC[C@@H](O)[C@@H](O[C@@H]1O[C@H](CO)[C@H](O)[C@H](O)[C@H]1O)[C@H](O)[C@@H](O)CO | inactive |
| CC1(C)OC(=O)NC1=O | inactive |
| C=CC(=O)OCCCC | inactive |
| CC(=O)O[C@]1(C(C)=O)CC[C@H]2[C@@H]3C=C(C)C4=CC(=O)CC[C@]4(C)[C@H]3CC[C@@]21C | 21.7 µM (active) and 26.6 µM (active) |
| C[C@]12CC[C@@H]3c4ccc(O)cc4CC[C@H]3[C@@H]1CC[C@@H]2O | 27.3 µM (active) and 34.4 µM (active) |
| Oc1c(Cl)ccc(Cl)c1Cl | inactive |
| C[C@]12C=CC(=O)C=C1CC[C@H]1[C@@H]3C[C@@H](O)[C@](O)(C(=O)CO)[C@@]3(C)C[C@H](O)[C@@]12F | inactive |
| FC(F)(F)C(Cl)Br (stereo not given) | inactive |
| COCCOCCOCCO | inactive |
| CC1=CC(C)(C)Nc2ccccc21 | inactive |
| C1CN(SSN2CCOCC2)CCO1 | 60.5 µM (active) and 61.1 µM (active) |
| C/C=C/C(=O)N(CC)c1ccccc1C | inactive |
| c1ccc2cc3ccccc3cc2c1 | inactive |
| O=C1OC2(c3ccccc31)c1cc(I)c(O)c(I)c1Oc1c2cc(I)c(O)c1I | inactive |
| CCCCCCCCCCCCCO | inactive |
| Nc1ccc2c(O)cc(S(=O)(=O)O)cc2c1 | 24.4 µM (active) and 13.7 µM (active) |
